Assay results published in PubChem BioAssay AID2685 (National Center for Advancing Translational Sciences (NCATS), 2010).
The whole screen tested about 320,000 compounds, of which about 2,100 (0.66%) were called active. Roughly 53% stayed inconclusive and do not appear here. The call rests on the fitted dose curve; in most records, active means well fitted inhibition curve with a large enough effect in the signal ratio, with a control signal flat (not every such curve was filed as active); inconclusive means small, poorly fitted or top-dose-only effect, or effect the other way, or a change in a side signal; inactive means flat fitted curve, though single readings scatter; the % refers to the signal ratio. Only a selection was taken, and actives are over-represented in it overall.
Potency means the concentration at half of the fitted maximal effect.

Assay: qHTS Assay for Lipid Storage Modulators in Drosophila S3 Cells;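 on cell number change: cells counted by Cell Tracker Red CMTPX staining in the red channel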; on lipid storage change, negative = inhibition: on the % scale 0 is the no-effect control and ±100 the full control effect
Settings: BODIPY lipid droplet fluorescence, 18-24 h, cells fed with added oleic acid; cell number change: measured here: cell count max response; series mostly up to 46.1 µM; lipid storage change, negative = inhibition: at the top concentration
Method in brief: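 Drosophila S3 cells got compounds at several concentrations plus oleic acid (400 uM solution). Laser-scanning cytometry with 488 nm excitation read lipid droplets at 500-530 nm and cells at 575-640 nm. Percent activity was relative to 20 uM Triacsin C.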
With `CCc1nc(C)cn1S(=O)(=O)c1ccc([N+](=O)[O-])cc1` the “lipid storage change, negative = inhibition” value was -3.24% (inactive) and the cell number change was 7.81%.
In the case of `CCOc1ccc(-c2nnn(CC(=O)NCc3cccs3)n2)cc1`, the “outcome” value was “inactive” and the cell number change was -5.47%.
In the case of `C/C(CS(=O)(=O)c1ccccc1)=N\O`, the “lipid storage change, negative = inhibition” value was -23.4% (inactive) and the cell number change was -17.1%.
With `Cc1ccnc(NC(=O)c2ccc(Br)s2)c1` the “lipid storage change, negative = inhibition” value was 1.19% (inactive) and the cell number change was 12.2%.
For `Cc1c(CN2CCCC(C(=O)c3cccc(OC(C)C)c3)C2)c(=O)n(-c2ccccc2)n1C` (stereo not given), the “lipid storage change, negative = inhibition” value was 5.83% (inactive) and the cell number change was 1.94%.
With `CCOc1ccc(NC(=O)CN2C(=O)C3CCCN3C2=O)cc1` (stereo not given) the “outcome” value was “inactive”.
For `COc1ccc(OC)c(NC(=O)CCN2CCN(Cc3ccccc3)CC2)c1`, the “lipid storage change, negative = inhibition” value was 16.5% (inactive) and the cell number change was -0.977%.
With `CC1=C(C#N)C(NC(=O)C2CCCCC2)(C(F)(F)F)C(=O)N1` (stereo not given) the “lipid storage change, negative = inhibition” value was 5.78% (inactive) and the cell number change was 14.5%.
With `COc1ccc(CN2CC(=O)N(c3ccc(C)cc3C)C2=S)cc1OC` the “lipid storage change, negative = inhibition” value was -6.97% (inactive) and the cell number change was 8.06%.
For `C/C(=N\NC(=O)NC1CCCCC1)c1ccc(Cl)s1`, the “outcome” value was “inactive” and the cell number change was -11.8%.
In the case of `Cc1ccc2c(c1)S/C(=C/c1ccc[n+](CCO)c1)N2C`, the “outcome” value was “inactive” and the cell number change was 5.41%.
In the case of `O=C(Cc1ccc(Cl)cc1)NNS(=O)(=O)c1ccc([N+](=O)[O-])cc1`, the “lipid storage change, negative = inhibition” value was -7.64% (inactive) and the cell number change was 7.62%.
For `CC(=O)NC(Cc1cccc(C)c1)C(=O)NC1CCN(C(=O)NCc2ccccc2)CC1` (stereo not given), the “lipid storage change, negative = inhibition” value was -8.97% (inactive) and the cell number change was 5.24%.
In the case of `CNc1nc(N)c([N+](=O)[O-])c(Nc2ccccc2OC)n1`, the “lipid storage change, negative = inhibition” value was 9.33% (inactive) and the cell number change was 11.2%.
In the case of `COc1cccc(/C=C/C(=O)N2CCN(c3ccccn3)CC2)c1`, the “lipid storage change, negative = inhibition” value was 9.27% (inactive) and the cell number change was -5.2%.
With `CC(C)c1ccc(/C=C2\SC(=S)N(CCC(=O)N3CCCCC3CCO)C2=O)cc1` (stereo not given) the “outcome” value was “inactive” and the cell number change was -22.4%.
With `Cc1ccc(NC(=O)N2CCCC(C(=O)O)C2)cc1` (stereo not given) the “lipid storage change, negative = inhibition” value was -5.95% (inactive) and the cell number change was -2.63%.
With `COc1cc(CO)c(Br)cc1OCC(=O)Nc1ccccc1C` the “outcome” value was “inactive” and the cell number change was -15.6%.
In the case of `COc1cccc(/C=C/C(=O)OCC(=O)Nc2cc(C(F)(F)F)ccc2Cl)c1`, the “lipid storage change, negative = inhibition” value was 12.8% (inactive) and the cell number change was 1.22%.
With `COc1ccc(CC(=O)Nc2cccc(S(=O)(=O)N3CCOCC3)c2)cc1OC` the Potency was 23.1 µM (active) and the cell number change was -21.4%.
For `C=CCNC(=O)NC(=O)COC(=O)/C(C#N)=C/c1cc(C)n(CC(C)C)c1C`, the “lipid storage change, negative = inhibition” value was -18% (inactive) and the cell number change was 19.6%.
With `CNc1c(NS(=O)(=O)c2ccc(OC)c(Cl)c2)c(=O)oc2ccccc12` the Potency was 16.4 µM (active) and the cell number change was -27.3%.
In the case of `O=C(CCNS(=O)(=O)c1ccccc1C(F)(F)F)N1CCN(C(c2ccccc2)c2ccccc2)CC1`, the “lipid storage change, negative = inhibition” value was 23.5% (inactive) and the cell number change was 9.11%.
In the case of `Nc1c(O)ccc2c1C(=O)c1ccccc1C2=O`, the “lipid storage change, negative = inhibition” value was -9.3% (inactive) and the cell number change was -17.1%.
With `CCOCCCNc1c2c(nc3cc(-c4ccc(F)cc4)nn13)CCC2` the “lipid storage change, negative = inhibition” value was 1.43% (inactive) and the cell number change was 9.58%.
With `CC1CN(c2ccc([N+](=O)[O-])cc2F)CCN1C(=O)c1ccco1` (stereo not given) the “lipid storage change, negative = inhibition” value was 15.3% (inactive) and the cell number change was -3.23%.
With `CCC1(c2ccc(F)cc2)NC(=O)N(CC(=O)c2cc(C)n(C3CC3)c2C)C1=O` (stereo not given) the “outcome” value was “inactive” and the cell number change was -20.6%.
With `COc1ccc(-c2cc(=O)c(C(=O)c3ccc(C)cc3)n[nH]2)cc1` the “lipid storage change, negative = inhibition” value was 2.45% (inactive) and the cell number change was 14%.
In the case of `O=C(NNC1CC(=O)N(c2ccc(Cl)cc2)C1=O)c1ccccn1` (stereo not given), the “lipid storage change, negative = inhibition” value was -2.98% (inactive) and the cell number change was 6.05%.
In the case of `NC(=O)CCC(=O)N1CCCC(C(=O)c2ccc3c4c(cccc24)CC3)C1` (stereo not given), the “lipid storage change, negative = inhibition” value was 3.16% (inactive) and the cell number change was 12.7%.
With `CCc1ccccc1NC(=O)COC(=O)c1cccs1` the “outcome” value was “inactive” and the cell number change was -3.91%.
With `Oc1ccccc1C1=NN(c2ccccc2)C(c2ccccc2)C1` (stereo not given) the Potency was 1.64 µM (active) and the cell number change was 0.901%.
For `CN(Cc1c(C(=O)N/N=C/c2ccccc2)nnn1-c1nonc1N)c1ccccc1`, the Potency was 4.61 µM (active) and the cell number change was -11.2%.
In the case of `Cc1ccc(Cc2cnc(NC(=O)c3cccs3)s2)cc1`, the “lipid storage change, negative = inhibition” value was -11.2% (inactive) and the cell number change was -12.1%.
For `COCCCNC(=O)CC(NS(=O)(=O)c1ccc(C)cc1)c1ccco1` (stereo not given), the “lipid storage change, negative = inhibition” value was -3.27% (inactive) and the cell number change was 0.789%.
For `CCOc1ccc(S(=O)(=O)N2CCCC(C(=O)NCc3ccncc3)C2)cc1Cl` (stereo not given), the Potency was 1.03 µM (active) and the cell number change was 25.2%.
In the case of `CCc1c(C)sc(NC(=O)C2CC2)c1C(=O)OC(C)C`, the Potency was 1.3 µM (active) and the cell number change was -47.8%.
For `C=CCn1c(SC(F)F)nc2scc(-c3ccco3)c2c1=O`, the Potency was 0.058 µM (active) and the cell number change was 0.451%.
With `CCCCNCCCOc1ccc(C)cc1Br` the “lipid storage change, negative = inhibition” value was -0.0338% (inactive) and the cell number change was 10%.
In the case of `COc1ccc(/C=N/Nc2cc(C)nc(N3CCOCC3)n2)c(OC)c1`, the “lipid storage change, negative = inhibition” value was -17.1% (inactive) and the cell number change was -6.43%.
For `COc1ccc(-c2nc3c(n2O)CCC/C3=N\O)cc1`, the Potency was 4.61 µM (active) and the cell number change was 4.07%.
In the case of `Cc1cc(C(=O)Nc2ccncc2)ccc1[N+](=O)[O-]`, the “lipid storage change, negative = inhibition” value was -12.8% (inactive) and the cell number change was -15%.
With `Cc1ccc(N(Cc2ccccc2)C(=O)c2cccc(S(=O)(=O)N3CCN(C)CC3)c2)cc1` the “outcome” value was “inactive” and the cell number change was -1.81%.
